Assay outcomes as filed in PubChem.
Compounds with a hit are over-represented: about 2.8% of the library has one in this group of screens.
Pol beta inh: DNA polymerase beta (human) inhibition | P06746 | Pol beta primer extension/strand displacement, fluorescence kinetic | Potency, µM (top dose mostly 114 µM), for inactives: at the top dose activity change, negative = inhibition, most hits filed as inhibitors | 340,000 compounds, 1.3% hits | AID 485314; also: potency is read from the fitted curve at half-maximal effect; % is scaled to controls: 0 for no effect and ±100 for the full control effect
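Homogeneous kinetic assay of primer extension and strand displacement by 10 nM Pol beta, preincubated 15 min at room temperature with compound before 50 nM substrate (final) was added. Read at 0 and 10 min; four-parameter Hill fit.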
PI5P4Ka inh: PI5P4K alpha (human) kinase inhibition; P48426; PI5P4Kalpha enzyme, ADP-Glo luminescence, 60 min; stronger effect = lower value; max response, %; 330,000 compounds, 1.2% hits; AID 652105; active = max response of -50% or lower; inconclusive = between -30% and -50%; inactive = -30% or higher; also: value at the top dose of about 77 µM; % is scaled to controls: 0 for no effect and ±100 for the full control effect
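Quantitative HTS of the MLSMR library against PI5P4Kalpha with substrate. ATP added last at 5 microM final; room temperature, 60 minutes. Remaining ATP depleted, ADP converted and read as luminescence.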
Pol eta inh: DNA polymerase eta (human) inhibition | recombinant Pol eta, fluorescent DNA replication assay | Potency, µM (highest dose often 114 µM), without a hit: at the highest dose activity change, negative = inhibition, most hits filed as inhibitors | 390,000 compounds, 1.2% hits; also: potency is read from the fitted curve at half-maximal effect; % is scaled to controls: 0 for no effect and ±100 for the full control effect
Target sequence (Q9Y253 whole entry, looked up): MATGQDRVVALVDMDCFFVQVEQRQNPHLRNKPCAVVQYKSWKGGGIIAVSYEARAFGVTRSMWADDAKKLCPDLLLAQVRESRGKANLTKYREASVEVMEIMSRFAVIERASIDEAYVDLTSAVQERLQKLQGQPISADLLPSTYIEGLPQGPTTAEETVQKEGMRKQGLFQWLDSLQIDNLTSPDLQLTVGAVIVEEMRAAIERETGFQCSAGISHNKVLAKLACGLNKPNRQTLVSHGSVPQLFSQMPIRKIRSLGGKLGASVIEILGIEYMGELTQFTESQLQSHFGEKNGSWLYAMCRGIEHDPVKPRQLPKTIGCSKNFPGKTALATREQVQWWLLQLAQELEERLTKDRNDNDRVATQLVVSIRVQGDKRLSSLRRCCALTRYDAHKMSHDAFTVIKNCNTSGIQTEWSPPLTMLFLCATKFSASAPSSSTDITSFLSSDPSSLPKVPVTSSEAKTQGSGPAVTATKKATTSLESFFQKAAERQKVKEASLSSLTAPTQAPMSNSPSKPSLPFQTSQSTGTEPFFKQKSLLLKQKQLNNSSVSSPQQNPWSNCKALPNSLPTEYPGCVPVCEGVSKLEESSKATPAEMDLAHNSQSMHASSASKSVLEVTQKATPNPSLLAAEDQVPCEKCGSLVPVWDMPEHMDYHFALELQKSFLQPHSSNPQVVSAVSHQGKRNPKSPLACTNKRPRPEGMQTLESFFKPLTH
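Fluorescent replication assay: 50 nM final substrate added after a 15 min room-temperature compound preincubation with 10 nM enzyme. Signal taken at 0 min and again at 10 min.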
POLK inh: inhibitors of human DNA polymerase kappa. 400,000 compounds, 0.53% hits. AID 588579. purified Pol kappa, fluorescent DNA synthesis assay, 10 min. Potency, µM (titrated, usually from 107 µM), without a hit: at the highest dose activity, negative = inhibition, hits mostly inhibitors; also: potency is read from the fitted curve at half-maximal effect; % is scaled to controls: 0 for no effect and ±100 for the full control effect
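Kinetic fluorescence screen: compound preincubated 15 min RT with 10 nM enzyme; 50 nM substrate (final) initiates; reads at 0/10 min.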
WRN helicase inh: inhibitors of human WRN helicase; Q14191; WRN helicase unwinding, fluorescent forked duplex, kinetic; Potency, µM (top dose mostly 114 µM), for the others: at the top dose activity change, negative = inhibition, actives largely listed as inhibitors; 360,000 compounds, 0.46% hits; AID 651768; also: potency is read from the fitted curve at half-maximal effect; % is scaled to controls: 0 for no effect and ±100 for the full control effect; nearly all actives have a fitted effect of over 55% in size
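Kinetic red-fluorescence monitoring (525/598 nm) tracks WRN helicase activity after 100 nM fluorophore-quencher forked duplex and 2 mM ATP are added to 20 nM enzyme pretreated 15 min at room temperature with compound.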
POLI inh: inhibitors of human DNA polymerase iota; Q9UNA4; Pol iota fluorescent replication assay, 10 min; Potency, µM (highest dose often 115 µM), for inactives: at the top dose activity, negative = inhibition, usual class: inhibitors; 390,000 compounds, 1% hits; AID 588590; also: potency is read from the fitted curve at half-maximal effect
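Pol iota at 10 nM preincubated 15 min with compounds at room temperature; reaction started with fluorescent substrate, 50 nM final. Fluorescence read kinetically at 0 and 10 min; buffer-only wells as negative control.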
* marks the source's active call; other numbers are inactive results; ? = inconclusive; nt = no result shown; [ ] = remark or other dose. Unless noted, calls follow the shape of the dose curve; as a rule, active = well fitted curve in the direction sought with a large enough effect; inconclusive = small, poorly fitted or top-dose-only effect, or another doubt; inactive = no such curve, though single readings can be large; an effect the other way counts as inactive or inconclusive.

SMILES	Pol beta inh	PI5P4Ka inh	Pol eta inh	POLK inh	WRN helicase inh	POLI inh
Cc1nc(SCC(=O)NCc2ccco2)[nH]c(=O)c1C	?	nt	-16%	-23%	-17%[57.1 µM]	79µM*
C=CC(=O)Nc1cccc(Oc2ccnc3[nH]ccc23)c1	nt	-72*	?	-14%	?	?
COc1ccc(NC(=S)NC(NC(=O)c2ccccc2Cl)C(Cl)(Cl)Cl)c([N+](=O)[O-])c1 (stereo unspecified)	?	nt	-3%	-15%	-11%[57.1 µM]	10%
COCCSc1ccccc1C(=O)Nc1ccc(Cl)cc1	0%	-25	-7%	-1%	-7%[11.6 µM]	10µM*
O=C(NN=C1CCCCC1)c1ccccc1-n1cccc1	46%	-3	-9%	2%	-3%	17%
O=C1Nc2cc(C(=O)NCCCN3CCCC3)ccc2S/C1=C/c1cccc(Cl)c1	nt	-51*	-4%	nt	13%	nt
CS(=O)(=O)NCCC1=CCCCC1	10%	5	8%	-11%	-2%	19%
CCOC(=O)c1c(N)n(-c2ccc(CC)cc2)c2nc3ccccc3nc12	2%	nt	-18%	-1%	nt	93%
COc1ccccc1CNS(=O)(=O)c1c(C)[nH]c(C)c1C(=O)N1CCCC1	43%	-3	0%	-8%	1%	?
C=CCNC(=O)C1(c2ccccc2)CC1(Cl)Cl (stereo unspecified)	4%	-2	-5%	-7%	13%	79%
CC(=O)c1cccc(N(CC(=O)NC2CCCC2)C(=O)c2csnn2)c1	5%	3	-5%	-1%	9%	0%
Cc1cc(C(=O)CSc2nnc(-c3ccco3)o2)c(C)n1Cc1ccco1	45µM*	-21	?	-20%	?	?
CNC(=O)CS(=O)(=O)CC(=O)Nc1cc(OCCOC)c(Cl)cc1Cl	-1%	-3	-3%	-1%	-5%	105%
Cc1ccc(CN2CC(C(=O)Nc3cc(S(C)(=O)=O)ccc3Cl)CC2=O)cc1 (stereo unspecified)	14µM*	-24	?	-17%	-3%[57.1 µM]	-10%
COc1ccc(/C=C2\SC(=S)N(NS(=O)(=O)c3ccccc3)C2=O)c(OC)c1	-22%	-58*	?	3%	-8%[11.6 µM]	-1%
Oc1c(Br)cc(Br)cc1/C=N/c1nccs1	nt	-55*	?	-11%	-15%	?
O=C(NCC(c1ccc2c(c1)OCO2)N1CCN(c2ccccc2)CC1)C(=O)Nc1ccccc1 (stereo unspecified)	12%	nt	-13%	3%[60.1 µM]	nt	13%
O=C(CCc1nnc2ccc(NCc3ccco3)nn12)N1CCN(c2ccccc2)CC1	-18%	?	45µM*	?	-10%[11.6 µM]	20µM*
COc1ccc2c(/C=C/c3cc[n+](C)cc3)c[nH]c2c1	2%	11	-27%	-15%	-12%	177%
CCCCCCc1cc2cc(-c3nnc(-c4ccccc4O)o3)c(=O)oc2cc1O	?	-29	1.8µM*	0%	-13%	?
O=c1[nH]c(NC2CCCCC2)c([N+](=O)[O-])c(=O)[nH]1	40%	-76*	-11%	-8%	2%	-2%
O=C(OCc1cc(=O)n2nc(-c3cccs3)sc2n1)c1ccccc1Br	20µM*	nt	79µM*	-25%	nt	?
O=C(CN1C(=O)c2ccc([N+](=O)[O-])cc2C1=O)NCc1ccco1	30%	3	-14%	-2%	10%	163%
Cc1oc2cc(O)ccc2c(=O)c1Oc1ccccc1	6%	?	-19%	-3%	71µM*	-11%
CSC1=NC=C(C#N)C2=NC(c3c(Cl)cccc3Cl)NN12 (stereo unspecified)	nt	-1	nt	nt	1%[57.1 µM]	nt
SMILES	Pol beta inh	PI5P4Ka inh	Pol eta inh	POLK inh	WRN helicase inh	POLI inh
COC(=O)c1cc2c(n1S(=O)(=O)c1ccc(C)cc1)C(=O)C(=O)c1[nH]cc(C(=O)OCc3ccccc3)c1-2	nt	-9	?	-9%	-2%	-7%
N#C/C(=C\c1c[nH]c2ccccc12)C(=O)NC1CC1	21%	5	-4%	-11%	-17%	-29%
CC(=O)Nc1cccc(NC(=O)CSc2nnc(NC(=O)c3ccco3)s2)c1	12%	-27	?	0%	-36%	6%
O=C(N/N=C/C=C/c1ccccc1[N+](=O)[O-])c1cc(-c2ccccc2)n[nH]1	?	-11	?	-31%	-29%	?
COc1ccc(OC)c(-c2nnc3n2N=C(c2ccc(OC)c(OC4CCOC4)c2)CS3)c1 (stereo unspecified)	nt	nt	-14%	-1%	nt	-21%
COc1cccc(-n2nnnc2S(C)(=O)=O)c1	8%	1	-4%	-16%	50µM*	14%
CCCN(C(=O)c1ccc([N+](=O)[O-])c(C)c1)c1c(N)n(Cc2ccccc2)c(=O)[nH]c1=O	nt	6	-11%	5%	-4%	33%
O=C(NCc1ccccc1)c1ccc2c(c1)S(=O)(=O)c1cc(Cl)ccc1C2=O	nt	10	-10%	-3%	-7%	24%
CCOC(=O)C1CCN(C(=O)CCc2nnc3ccc(NCc4ccco4)nn23)CC1	3%	-1	45µM*	-31%	1%[11.6 µM]	?
CCc1ccc(S(=O)(=O)Nc2cccc(-c3ccc(N4CCOCC4)nn3)c2)cc1	1%	nt	-22%	-2%[60.1 µM]	nt	14%
COC(=O)c1ccc2c(c1)C(C)(C)C(/C=C/c1ccccc1O)=[N+]2C	?	nt	19%	35µM*	56µM*	28µM*
O=C(O)CSc1c2c(nc3cc(C(=O)Nc4cccc(C(F)(F)F)c4)ccc13)CCC2	?	?	40µM*	?	-14%[11.6 µM]	?
Cc1ccc(NS(=O)(=O)c2ccc(-c3cc(C)no3)cc2)c(Br)c1	15%	nt	-11%	3%	nt	17%
O=C(O)c1ccc(NC2=C(n3nnc4ccccc43)C(=O)c3ccccc3C2=O)cc1	1%	-2	4%	-23%	-2%[11.6 µM]	40µM*
COCCCNC(=S)Nc1cccc2ncccc12	2%	-5	1%	-14%	-22%	5.6µM*
O=C(N/N=C\C=C\c1ccc(Br)cc1)c1ccc2c(c1)OCO2	35µM*	-14	-18%	-13%	-17%	?
O=C1NC(=O)/C(=C\c2ccc(Sc3ccc(Cl)cc3)o2)N1	35µM*	?	?	-26%	-17%	?
COc1cccc(/C=N/n2c(-c3n[nH]c4c3CCC4)n[nH]c2=S)c1O	-18%	-28	-15%	-13%	-9%	-9%
O=C(COC(=O)c1ccc(S(=O)(=O)N2CCCCC2)cc1)NCc1ccco1	40µM*	-23	?	?	3%[11.6 µM]	?
CCN(CC)S(=O)(=O)c1ccc(OC)c(NC(=O)/C=C/c2ccco2)c1	-21%	-26	79µM*	-9%	-8%	?
CC(C)n1c(SCC(=O)Nc2nncs2)nnc1-c1ccco1	20µM*	-74*	7.9µM*	79µM*	?	16µM*
COc1cc(OC)c(N(C)C(=O)c2sc3nc4n(c(=O)c3c2C)CCCC4)cc1Cl	89µM*	nt	-15%	-19%	nt	20%
COc1ccc(OC)c2c(C)c(C)[nH]c12	28µM*	3	-17%	-10%	2%	-16%
CC(C)N1CCc2c(sc(NC(=O)c3nc4ccccc4s3)c2C(N)=O)C1	1%	-22	-7%	-8%	10%	251%
